Consider 9 compounds from PubChem BioAssay (Tox21).

Test [1] can be described thus: qHTS assay for identifying genotoxic compounds that show differential cytotoxicity against isogenic chicken DT40 cell lines with known DNA damage response pathways - wild type cell line (AID 743012). Further: nearly all actives have a fitted effect of over 60% in size. Further: potency means the concentration at half of the fitted maximal effect. The gist of the method:
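First, wild type DT40 cells were plated at 300 per well and equilibrated about 0.5 h at 37 C/5% CO2. Next, compounds in DMSO were added and exposure lasted 40 h. Finally, CellTiter-Glo was added for 30 min at room temperature and luminescence recorded.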
For orientation: qHTS replaces the single test concentration by a dilution series.

Test [2] is described as follows: qHTS assay for identifying genotoxic compounds that show differential cytotoxicity against isogenic chicken DT40 cell lines with known DNA damage response pathways - Rev3 mutant cell line (AID 743014). Further: nearly all actives have a fitted effect of over 55% in size. Further: potency means the concentration at half of the fitted maximal effect.
A short description of test [3]: qHTS assay for identifying genotoxic compounds that show differential cytotoxicity against isogenic chicken DT40 cell lines with known DNA damage response pathways - Rad54/Ku70 mutant cell line (AID 743015). Further: nearly all actives have a fitted effect of over 60% in size. Further: potency means the concentration at half of the fitted maximal effect.
Test [4] can be described thus: qHTS assay to identify small molecule antagonists of the androgen receptor (AR) signaling pathway using the MDA cell line - cell viability counter screen (AID 743041; further: nearly all actives have a fitted effect of over 45% in size; further: potency means the concentration at half of the fitted maximal effect). The procedure, abridged:
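MDA-kb2 AR-luc human breast carcinoma cells (MMTV-luciferase, AR/GR responsive) were treated with compounds plus R1881 agonist for 16 h at 37 °C. Viability was read as CellTiter-Fluor fluorescence in the same wells as the reporter assay.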

Test [5] is described as follows: qHTS assay to identify small molecule antagonists of the thyroid receptor (TR) signaling pathway - cell viability counter screen (AID 743064). Further: nearly all actives have a fitted effect of over 50% in size. Further: potency means the concentration at half of the fitted maximal effect. The procedure, abridged:
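Viability of T3-stimulated (1 nM final) GH3.TRE-Luc cells is measured by CellTiter-Fluor fluorescence after 23.5 h compound exposure at 37 °C plus 30 min reagent incubation.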

Test [6] is described as follows: qHTS assay to identify small molecule antagonists of the thyroid receptor (TR) signaling pathway (AID 743065). Further: nearly all actives have a fitted effect of over 55% in size. Further: potency means the concentration at half of the fitted maximal effect. The procedure, abridged:
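GH3.TRE-Luc rat pituitary cells carrying two TR response elements driving luciferase were plated for 4 h, given compound plus 1 nM T3 (final), and incubated 23.5 h at 37 C. ONE-Glo luminescence measured reporter inhibition; CellTiter-Fluor fluorescence tracked cytotoxicity.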

In test [7] the target is Estrogen receptor (Homo sapiens) (UniProt P03372). The experiment in a line: qHTS assay to identify small molecule antagonists of the estrogen receptor alpha (ER-alpha) signaling pathway (AID 743069; active means well fitted curve in the direction sought with a large enough effect in the signal ratio in the repeat runs, not every such curve was filed as active; inconclusive means weak or mixed curves, or effect the other way; inactive means no such curve, though single readings can be large or run the other way; the % refers to the signal ratio; further: potency means the concentration at half of the fitted maximal effect). The gist of the method:
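HEK293 cells stably carrying an ER-alpha-UAS-bla beta-lactamase reporter were pre-cultured overnight in 2% charcoal-stripped FBS medium. Test compounds in DMSO were added together with 17beta-estradiol for 18 hr at 37C. Read-out was fluorescence after 2 hr with LiveBLAzer B/G FRET substrate at room temperature.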

Test [8] can be described thus: qHTS assay to identify small molecule antagonists of the estrogen receptor alpha (ER-alpha) signaling pathway - cell viability counter screen (AID 743074; calls by dose curve; further: nearly all actives have a fitted effect of over 45% in size; further: potency means the concentration at half of the fitted maximal effect).
The target of test [9] is Estrogen receptor (Homo sapiens) (UniProt P03372). The experiment in a line: qHTS assay to identify small molecule agonists of the estrogen receptor alpha (ER-alpha) signaling pathway (AID 743075; calls by dose curve; further: potency means the concentration at half of the fitted maximal effect).
Chain of Estrogen receptor (Homo sapiens) (P03372 whole entry, looked up): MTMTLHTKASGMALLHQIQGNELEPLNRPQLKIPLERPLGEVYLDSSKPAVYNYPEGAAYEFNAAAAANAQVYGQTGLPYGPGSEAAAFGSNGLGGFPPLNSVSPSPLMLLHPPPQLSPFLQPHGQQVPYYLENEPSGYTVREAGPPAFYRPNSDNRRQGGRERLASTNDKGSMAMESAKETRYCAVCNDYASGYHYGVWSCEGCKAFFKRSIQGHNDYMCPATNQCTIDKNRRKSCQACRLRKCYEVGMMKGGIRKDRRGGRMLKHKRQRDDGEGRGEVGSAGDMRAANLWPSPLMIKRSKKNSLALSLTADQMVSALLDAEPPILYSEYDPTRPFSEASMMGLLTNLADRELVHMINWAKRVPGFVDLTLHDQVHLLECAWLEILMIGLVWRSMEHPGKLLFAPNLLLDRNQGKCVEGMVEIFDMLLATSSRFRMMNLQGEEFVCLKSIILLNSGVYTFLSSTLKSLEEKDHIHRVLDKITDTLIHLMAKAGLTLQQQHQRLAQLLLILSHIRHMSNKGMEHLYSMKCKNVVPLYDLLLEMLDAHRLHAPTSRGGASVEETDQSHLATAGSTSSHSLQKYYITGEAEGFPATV
Test [10] is described as follows: qHTS assay to identify small molecule antagonists of the estrogen receptor alpha (ER-alpha) signaling pathway using the BG1 cell line (AID 743080; calls by dose curve;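 further: BG1 cells stimulated with 17beta-estradiol alongside compound; nearly all actives have a fitted effect of over 25% in size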; further: potency means the concentration at half of the fitted maximal effect). The gist of the method: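 Seeding, 24 h rest, compound transfer from DMSO, 17beta-estradiol addition, 21.5 h incubation, CellTiter-Fluor (30 min, 37 C), then ONE-Glo (30 min, room temperature): this sequence was run on BG1-Luc-4E2 reporter cells.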

The nature of test [11]: qHTS assay to identify small molecule antagonists of the estrogen receptor alpha (ER-alpha) signaling pathway using the BG1 cell line - cell viability counter screen (AID 743081).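 Further: compound given together with 17beta-estradiol as the ER stimulus; series mostly up to about 70 µM; nearly all actives have a fitted effect of over 45% in size.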
The next test concerns the target Aromatase (Homo sapiens) (UniProt P11511). The experiment in a line: qHTS assay to identify aromatase inhibitors (AID 743083). Further: nearly all actives have a fitted effect of over 55% in size. Further: potency means the concentration at half of the fitted maximal effect.
A short description of test [12]: qHTS assay to identify small molecule antagonists of the androgen receptor (AR) signaling pathway - cell viability counter screen (AID 743033; further: nearly all actives have a fitted effect of over 45% in size; further: potency means the concentration at half of the fitted maximal effect).
Test [13] has as its target Estrogen receptor (Homo sapiens) (UniProt P03372). The experiment in a line: qHTS assay to identify small molecule agonists of the estrogen receptor alpha (ER-alpha) signaling pathway using the BG1 cell line (AID 743079). Further: nearly all actives have a fitted effect of over 20% in size.
Test [14] deals with thyroid hormone receptor (rat, GH3 cells). The experiment in a line: qHTS assay to identify small molecule agonists of the thyroid receptor (TR) signaling pathway (AID 743066; calls by dose curve).

Several values for one entry are separate records, joined by “and”; a condition that tells them apart may be missing. Identical values can stand only once. Some structures have more than one record in an assay (separate samples or runs), and their calls can disagree. Activity calls are given as the source filed them. Unless noted, the call rests on the fitted dose curve; in most records, active means well fitted curve in the direction sought with a large enough effect in the repeat runs; inconclusive means weak or mixed curves; inactive means no such curve, though single readings can be large; an effect the other way counts as inactive or inconclusive.

Chain of Aromatase (Homo sapiens) (P11511 whole entry, looked up): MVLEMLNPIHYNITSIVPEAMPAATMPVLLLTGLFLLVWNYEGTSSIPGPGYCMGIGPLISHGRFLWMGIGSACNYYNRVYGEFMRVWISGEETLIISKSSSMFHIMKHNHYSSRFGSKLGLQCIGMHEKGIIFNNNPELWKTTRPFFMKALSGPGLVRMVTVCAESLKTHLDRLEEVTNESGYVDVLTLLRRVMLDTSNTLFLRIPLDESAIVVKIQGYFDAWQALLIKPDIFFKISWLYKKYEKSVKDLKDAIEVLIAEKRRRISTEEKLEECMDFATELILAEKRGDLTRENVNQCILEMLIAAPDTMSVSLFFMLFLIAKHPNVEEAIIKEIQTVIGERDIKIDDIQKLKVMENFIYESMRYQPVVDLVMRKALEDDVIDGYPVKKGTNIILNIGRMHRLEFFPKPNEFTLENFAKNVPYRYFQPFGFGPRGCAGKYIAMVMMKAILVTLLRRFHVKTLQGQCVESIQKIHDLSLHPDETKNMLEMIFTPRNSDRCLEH

For the compound `CC(C)(C)C(O)/C(=C\c1ccc(Cl)cc1Cl)n1cncn1` (stereo not drawn), the Potency in test [1] is 18.6 µM (active); in test [2], 18.6 µM (active); in [3], 18.6 µM (active); in test [5], 83 µM (active); in test [6], 74 µM (active); in [7], 59.3 µM [inhibitor] (active). For the same compound, the Potency in [10] was 74 µM (active); in the test with Aromatase (Homo sapiens), 58.7 µM (active). For the same compound, the Potency entry in [4], in [8], in test [9] and in test [11] was “inactive” each time.

As to `CC[C@H](C)[C@H]1O[C@]2(C=C[C@@H]1C)C[C@@H]1C[C@@H](C/C=C(\C)[C@@H](O[C@H]3C[C@H](OC)[C@@H](O[C@H]4C[C@H](OC)[C@@H](O)[C@H](C)O4)[C@H](C)O3)[C@@H](C)/C=C/C=C3\CO[C@@H]4[C@H](O)C(C)=C[C@@H](C(=O)O1)[C@]34O)O2`, the Potency in test [1] is 18.8 µM (active) and 3.61 µM (active); in [2], 21.1 µM (active) and 10.2 µM (active); in test [3], 26.6 µM (active) and 6.42 µM (active); in test [5] it was 3.22 µM (active); in test [6], 26.6 µM (active) and 3.22 µM (active); in test [7], 4.59 µM [inconclusive] (active). In addition, the Potency result is “inactive and 25.8 µM (active)” in test [8]; “inactive and 14.4 µM (active)” in the test with Aromatase (Homo sapiens). The Potency result in test [12], in [4], in test [9], in test [13], in test [10] and in test [11] was “inactive” throughout.

For the compound `CN(C)S(=O)(=O)N(SC(F)(Cl)Cl)c1ccccc1`, the Potency in test [1] is 0.109 µM (active); in test [3], 0.109 µM (active); in test [12], 3.47 µM (active); in test [4], 24.3 µM (active); in test [5] it was 1.22 µM (active); in test [6], 1.22 µM (active). Moreover, in the test with Aromatase (Homo sapiens), the Potency was 3.44 µM (active).

On to `C[C@]12CC[C@H]3[C@@H](CCC4=CC(=O)CC[C@@]43C)[C@@H]1CC[C@@H]2O`, for which the Potency was 54.1 µM (active) in test [1], 30.4 µM (active) in test [2] and 30.4 µM (active) in test [6]. In addition, the Potency result in [12], in test [4], in test [5], in test [8], in [10] and in test [11] was “inactive” throughout. Besides, the Potency result with Aromatase (Homo sapiens) is “inactive”. In addition, the call in test [14] was inactive.

In the case of `CCOP(=O)(NC(C)C)Oc1ccc(SC)c(C)c1` (stereo not drawn), the Potency in [1] was 7.7 µM (active); in test [2], 18.8 µM (active); in [3] it was 40.1 µM (active); in test [5] it was 61.1 µM (active). Further, the Potency entry in [4] was “inactive”.

As for `O=C(O)C1C2CCC(O2)C1C(=O)O` (stereo not drawn), the Potency entry in [1], in [2], in test [3], in [12], in test [4] and in test [5] was “inactive” throughout. Besides, the Potency result in test [8] and in test [11] was “inactive” each time. Further, in test [14], the call was inactive.

On to `CCCCCCCCCCCCBr`, for which the Potency in test [1] is 27.3 µM (active); in test [2], 13.7 µM (active); in test [3], 30.6 µM (active). Also, the Potency entry in test [5], in test [7], in test [9], in test [13], in test [10] and in test [11] was “inactive” throughout. Also, in [14], the compound was classed as inactive.

Regarding `CCOCCOC(C)=O`, the Potency entry in [2], in test [3], in test [12], in [4], in test [6] and in [7] was “inactive” in each case. For the same compound, the Potency entry (in [9]; in test [13]; in test [10]; with Aromatase (Homo sapiens)) was “inactive” each time. In test [14], the call was inactive.

`O=CC(Br)(Br)Br`: the Potency in [2] was 24.3 µM (active); in test [12] it was 21.8 µM (active); in test [5] it was 19.3 µM (active); in [6], 19.3 µM (active); in test [9], 21.8 µM [inconclusive] (active); with Aromatase (Homo sapiens) it was 10.8 µM (active). The Potency result in [4] and in test [11] was “inactive” each time. In addition, the compound was classed as inactive in test [14].
